Test results from PubChem BioAssay (NCATS).
“And” between values parts separate entries of the source, which are not always exact repeats. Equal entries are not always repeated. Unmarked numbers belong to inactive results. Inconclusive results are not listed. Entries that show only a call come without a potency. The source made the active and inactive calls. Unless noted, calls come from the whole dose curve; as a rule, active = well fitted curve in the direction sought with a large enough effect; inconclusive = small, poorly fitted or top-dose-only effect, or another doubt; inactive = no such curve, though single readings can be large; an effect the other way counts as inactive or inconclusive.

Tests used:
[1] = target: Voltage-gated inwardly rectifying potassium channel KCNH2 (Homo sapiens) (UniProt Q12809); assay: qHTS Assay for Small Molecule Inhibitors of the Human hERG Channel Activity (AID 588834);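 note: lower thallium flux fluorescence means stronger hERG block; nearly all actives have a fitted effect of over 50% in size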; note: potency is the fitted concentration of half-maximal effect
Chain of Voltage-gated inwardly rectifying potassium channel KCNH2 (Homo sapiens) (Q12809 whole entry, looked up): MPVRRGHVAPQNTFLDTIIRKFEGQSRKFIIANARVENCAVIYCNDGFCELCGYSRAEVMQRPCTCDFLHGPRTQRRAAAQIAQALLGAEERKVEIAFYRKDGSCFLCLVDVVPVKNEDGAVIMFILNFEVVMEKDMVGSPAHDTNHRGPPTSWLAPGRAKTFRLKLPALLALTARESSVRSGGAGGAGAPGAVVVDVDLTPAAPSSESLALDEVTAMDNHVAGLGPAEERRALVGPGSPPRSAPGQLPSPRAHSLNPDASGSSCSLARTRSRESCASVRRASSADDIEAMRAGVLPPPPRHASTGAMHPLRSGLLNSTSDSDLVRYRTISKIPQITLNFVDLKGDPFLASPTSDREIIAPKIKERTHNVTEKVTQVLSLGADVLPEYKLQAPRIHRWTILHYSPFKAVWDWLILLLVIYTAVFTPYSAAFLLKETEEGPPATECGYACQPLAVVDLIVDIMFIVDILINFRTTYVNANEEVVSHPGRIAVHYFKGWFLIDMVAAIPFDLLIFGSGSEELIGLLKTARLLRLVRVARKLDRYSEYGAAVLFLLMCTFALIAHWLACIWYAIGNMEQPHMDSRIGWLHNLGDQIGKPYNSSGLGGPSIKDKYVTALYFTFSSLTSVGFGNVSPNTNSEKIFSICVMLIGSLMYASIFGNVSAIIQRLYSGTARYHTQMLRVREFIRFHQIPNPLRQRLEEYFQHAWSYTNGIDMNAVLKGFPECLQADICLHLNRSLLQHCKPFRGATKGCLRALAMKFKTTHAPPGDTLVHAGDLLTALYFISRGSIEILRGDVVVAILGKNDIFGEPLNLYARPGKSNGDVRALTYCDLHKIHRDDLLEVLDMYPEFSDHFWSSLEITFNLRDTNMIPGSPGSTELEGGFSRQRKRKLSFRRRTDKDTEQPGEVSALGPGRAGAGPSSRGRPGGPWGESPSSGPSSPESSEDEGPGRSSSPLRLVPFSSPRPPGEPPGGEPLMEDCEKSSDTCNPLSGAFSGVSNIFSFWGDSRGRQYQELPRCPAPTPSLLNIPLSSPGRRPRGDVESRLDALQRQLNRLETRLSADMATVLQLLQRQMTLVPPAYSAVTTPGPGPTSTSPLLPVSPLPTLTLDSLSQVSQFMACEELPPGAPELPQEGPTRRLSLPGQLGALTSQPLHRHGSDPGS
Summary of the method: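 Measured: FluxOR fluorescence after thallium stimulation in U2OS cells transduced with hERG by baculovirus. Compounds pre-incubated around 10 min; medium Opti-MEM with 2% FCS. AC50 from Hill equation.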

[2] = target: Luciferin 4-monooxygenase (Photinus pyralis) (UniProt P08659); assay: Biochemical firefly luciferase enzyme assay for NPC (AID 624030); note: nearly all actives have a fitted effect of over 70% in size; note: potency is the fitted concentration of half-maximal effect
Chain of Luciferin 4-monooxygenase (Photinus pyralis) (P08659 whole entry, looked up): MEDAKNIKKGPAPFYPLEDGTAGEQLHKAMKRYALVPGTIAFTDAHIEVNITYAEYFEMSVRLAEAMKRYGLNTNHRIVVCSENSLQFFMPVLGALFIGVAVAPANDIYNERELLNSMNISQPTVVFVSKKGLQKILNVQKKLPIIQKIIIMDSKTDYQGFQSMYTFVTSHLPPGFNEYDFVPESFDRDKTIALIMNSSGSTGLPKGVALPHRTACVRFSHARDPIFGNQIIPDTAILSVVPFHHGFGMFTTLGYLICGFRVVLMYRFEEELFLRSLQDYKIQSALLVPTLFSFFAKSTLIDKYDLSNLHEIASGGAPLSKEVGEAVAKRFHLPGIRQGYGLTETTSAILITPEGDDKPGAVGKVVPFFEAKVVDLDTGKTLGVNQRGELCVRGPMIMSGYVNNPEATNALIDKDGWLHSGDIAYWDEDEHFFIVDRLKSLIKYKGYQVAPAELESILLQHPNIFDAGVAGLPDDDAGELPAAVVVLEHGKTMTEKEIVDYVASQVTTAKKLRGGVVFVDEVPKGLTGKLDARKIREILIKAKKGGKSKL
Summary of the method: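 Purified P. pyralis luciferase at 10 nM in 50 mM Tris Acetate (final), luminescence read within 5 minutes of enzyme addition to compounds. Activity normalised to PTC124 versus DMSO; concentration-response curves classed by r2, magnitude and activity.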

[3] = S16 Schwann cell PMP22 intronic element firefly luciferase assay (AID 624032); note: nearly all actives have a fitted effect of over 30% in size; note: potency is the fitted concentration of half-maximal effect
Summary of the method: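 Rat S16 Schwann cells stably carrying firefly luciferase driven by a PMP22 intronic element, in 10% FBS, treated 24 h at 37 C. ONE-Glo luminescence normalized to PTC124 control and DMSO (0%); curves classed by r2, magnitude and activity.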

[4] = S16 Schwann cell PMP22 intronic element beta-lactamase assay (AID 624044; calls by dose curve; note: nearly all actives have a fitted effect of over 15% in size); conditions: S16 rat Schwann cells, PMP22 element beta-lactamase FRET, 24 h; ratio activity, negative = inhibition: at 38.3 µM (top of the series) unless noted
Summary of the method: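 Rat S16 Schwann cells with beta-Lac driven by a PMP22 intronic element, compound-treated 24 h at 37 °C. LiveBLAzer FRET B/G read: 460 nm normalized to potassium clavulanate vs DMSO; 535 nm FRET as viability; concentration-effect curves classified.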

[5] = qHTS assay for small molecule activators of the p53 signaling pathway (AID 651743; active = well fitted activation curve with a large enough effect in the signal ratio, not every such curve was filed as active; the % refers to the signal ratio); conditions: HCT-116 p53RE-bla, beta-lactamase FRET ratio, 16 h; activation: active compounds read high
Summary of the method: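 p53RE-bla HCT-116 cells carrying a beta-lactamase reporter under p53 response elements were exposed to compounds for 16 hours at 37 C. Reporter activity read as fluorescence after 2 hours at room temperature with LiveBLAzer B/G FRET substrate.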

[6] = qHTS assay for small molecule activators of the nuclear factor-kappa B (NF-kB) signaling pathway (AID 651749; active = well fitted activation curve with a large enough effect in the signal ratio; the % refers to the signal ratio); conditions: NF-kB-bla ME-180 cells, beta-lactamase FRET ratio, 16 h; active compounds read high
Summary of the method: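 NF-kB-bla ME-180 cells carrying a beta-lactamase reporter under an NF-kB response element, 2,000 cells/well, exposed to compound for 16 hr at 37C; FRET-based beta-lactamase fluorescence read-out of pathway activation.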

[7] = qHTS assay for small molecule disruptors of the mitochondrial membrane potential - 1 hr assay (AID 651754; calls by dose curve; note: nearly all actives have a fitted effect of over 35% in size)
Summary of the method: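 HepG2, 2,000 cells/well, overnight attachment; cpd or DMSO 1 hr, 37C/5% CO2; Mito-MPS dye 30 min, 37C; fluorescence monomer (490/535) and aggregate (540/590).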

[8] = qHTS assay for small molecule disruptors of the mitochondrial membrane potential - 5 hr assay (AID 651755; calls by dose curve; note: nearly all actives have a fitted effect of over 40% in size)
Summary of the method: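 HepG2 cells (2,000/well), attached overnight, exposed to compound 5 hr at 37C, then Mito-MPS dye 30 min. Fluorescence read for monomers (490/535 nm) and aggregates (540/590 nm).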

[9] = target: Tumor necrosis factor (Homo sapiens) (UniProt P01375); assay: qHTS assay to identify small molecules that stimulate Tumor Necrosis Factor-alpha (TNF-alpha) secretion (AID 651757; active = well fitted curve in the direction sought with a large enough effect in the signal ratio; the % refers to the signal ratio)
Chain of Tumor necrosis factor (Homo sapiens) (P01375 whole entry, looked up): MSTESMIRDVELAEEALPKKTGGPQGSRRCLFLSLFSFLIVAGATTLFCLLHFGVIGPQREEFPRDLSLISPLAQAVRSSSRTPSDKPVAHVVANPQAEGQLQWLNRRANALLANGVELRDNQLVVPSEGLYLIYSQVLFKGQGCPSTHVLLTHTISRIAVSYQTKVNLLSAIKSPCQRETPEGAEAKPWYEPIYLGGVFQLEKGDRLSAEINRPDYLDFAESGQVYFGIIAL
Summary of the method: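 Read-out is HTRF, a TR-FRET sandwich of cryptate- and XL665-labeled anti-TNF-alpha antibodies detecting cytokine secreted by THP-1 cells. Cells had been incubated with test compounds at 37 C for 17 hrs beforehand.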

[10] = qHTS assay for environmental chemicals that activate the Aryl hydrocarbon Receptor (AhR) signaling pathway (AID 651777); conditions: 1A2-DRE human hepatoma cells, luciferase, 24 h; activation: active compounds read high; note: nearly all actives have a fitted effect of over 15% in size
Summary of the method: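 Concentration–response screening used 1,200 1A2-DRE cells per well, 24 hr compound exposure (37 C, 5% CO2), and One-Glo luminescence as the AhR-driven CYP1A2 reporter signal.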

[11] = target: Peroxisome proliferator-activated receptor alpha (Homo sapiens) (UniProt Q07869); assay: qHTS assay for small molecule agonists of the peroxisome proliferator-activated receptor alpha (PPARalpha) signaling pathway (AID 651778); conditions: PathHunter PPARalpha complementation, chemiluminescence, 6 h; active compounds read high
Chain of Peroxisome proliferator-activated receptor alpha (Homo sapiens) (Q07869 whole entry, looked up, the tested form may be a part): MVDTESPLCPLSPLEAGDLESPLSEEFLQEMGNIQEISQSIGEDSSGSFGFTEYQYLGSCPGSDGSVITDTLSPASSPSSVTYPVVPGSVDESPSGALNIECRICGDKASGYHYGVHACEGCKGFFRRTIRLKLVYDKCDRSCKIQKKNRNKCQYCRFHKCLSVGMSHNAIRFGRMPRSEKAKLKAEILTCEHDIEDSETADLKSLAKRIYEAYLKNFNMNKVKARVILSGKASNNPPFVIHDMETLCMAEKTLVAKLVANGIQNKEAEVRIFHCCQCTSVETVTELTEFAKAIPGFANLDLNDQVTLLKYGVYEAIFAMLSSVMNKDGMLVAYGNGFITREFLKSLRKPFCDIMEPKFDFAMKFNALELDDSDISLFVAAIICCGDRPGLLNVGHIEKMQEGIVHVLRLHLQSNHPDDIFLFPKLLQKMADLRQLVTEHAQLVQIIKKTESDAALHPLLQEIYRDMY
Summary of the method: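 Enzyme-fragment complementation assay in which ligand-bound PPARalpha translocates and forms an active enzyme that generates chemiluminescence. Cells were plated overnight, exposed to compound for 6 hr at 37 C, and then given detection reagent for 60 min at room temperature.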

[12] = target: Nuclear receptor ROR-gamma (Homo sapiens) (UniProt P51449); assay: qHTS assay for small molecule antagonists of the retinoid-related orphan receptor gamma (ROR-gamma) signaling pathway (AID 651802);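 note: CHO cells with doxycycline-induced ROR-gamma expression; luciferase reporter luminescence driven by ROR response element; nearly all actives have a fitted effect of over 60% in size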
Chain of Nuclear receptor ROR-gamma (Homo sapiens) (P51449 whole entry, looked up): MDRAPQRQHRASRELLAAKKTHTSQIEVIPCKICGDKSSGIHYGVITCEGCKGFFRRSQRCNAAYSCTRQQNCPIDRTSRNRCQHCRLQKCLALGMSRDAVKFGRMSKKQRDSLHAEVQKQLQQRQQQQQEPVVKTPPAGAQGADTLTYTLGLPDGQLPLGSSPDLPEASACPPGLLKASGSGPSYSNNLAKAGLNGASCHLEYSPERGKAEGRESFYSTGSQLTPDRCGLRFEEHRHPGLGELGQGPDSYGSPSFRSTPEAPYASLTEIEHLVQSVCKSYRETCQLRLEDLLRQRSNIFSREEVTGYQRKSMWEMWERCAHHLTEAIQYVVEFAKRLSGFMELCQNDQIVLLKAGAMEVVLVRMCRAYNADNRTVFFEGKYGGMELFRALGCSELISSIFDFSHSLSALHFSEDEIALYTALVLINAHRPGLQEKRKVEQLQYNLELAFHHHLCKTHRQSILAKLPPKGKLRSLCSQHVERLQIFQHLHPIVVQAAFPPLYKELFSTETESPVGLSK
Summary of the method: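 CHO, TET-inducible ROR + RORE-LUC reporter, 1536-well qHTS. Compound pinned, doxycycline added, 16hr 37C/5% CO2. ONE-Glo, 30 min RT, luminescence; signal drop scored as antagonism.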

[13] = qHTS assay for small molecule agonists of the antioxidant response element (ARE) signaling pathway (AID 651741; active = well fitted activation curve with a large enough effect in the signal ratio; the % refers to the signal ratio; note: potency is the fitted concentration of half-maximal effect)
Summary of the method: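 CellSensor ARE-bla HepG2 cells (2,000/well) carrying ARE-driven beta-lactamase, exposed 16 h at 37 C. LiveBLAzer B/G FRET substrate added for 2 h at room temperature; fluorescence intensity read.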

[14] = qHTS assay to identify small molecules that stimulate interleukin-8 (IL-8) secretion (AID 651758; active = well fitted activation curve with a large enough effect in the signal ratio; the % refers to the signal ratio; note: potency is the fitted concentration of half-maximal effect)
Summary of the method: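 THP-1 cells (2000/well) exposed to compound 16 h at 37 C; secreted IL-8 then detected by HTRF with cryptate- and XL665-labelled anti-IL-8 antibody pair after 1-3 h at room temperature.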

[15] = S16 Schwann cell viability assay (CellTiter-Glo assay) (AID 624031);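 note: native untransfected S16 rat Schwann cells; cellular ATP luminescence as a viability measure; nearly all actives have a fitted effect of over 70% in size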
Summary of the method: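 Following overnight culture in 10% FBS DMEM, parental S16 rat Schwann cells are dosed for 24 h at 37 °C. Viability is read as CellTiter-Glo luminescence and expressed as % activity relative to DMSO (0%) and no-cell wells.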

CC(C)C1=CC2=CC[C@@H]3[C@](C)(CCC[C@@]3(C)C(=O)O)[C@H]2CC1
Potency [1]: inactive
Potency [2]: inactive
Potency [3]: inactive
ratio activity, negative = inhibition [4]: -5.72%

CC(=O)Nc1c(I)c(C(=O)O)c(I)c(N(C)C(C)=O)c1I
Potency [1]: inactive
Potency [2]: inactive
Potency [3]: inactive
ratio activity, negative = inhibition [4]: 11.6%

OCC(O)CO
Potency [1]: inactive
Potency [2]: inactive
Potency [3]: inactive
ratio activity, negative = inhibition [4]: 2.96%
activation [5]: -2.04% and 0.703%
activation [6]: 0.141% and 0.577%
Potency [7]: inactive
Potency [8]: inactive
Potency [9]: inactive
activation [10]: -0.636% and 0.226%
max response [11]: -3.36% and -0.557%
Potency [12]: inactive

O=C(/C=C/c1cccc(F)c1)NC1CC1
Potency [1]: inactive
Potency [2]: inactive
Potency [3]: inactive
ratio activity, negative = inhibition [4]: 2.97%

CCOc1cc(-c2nccc3cc(OC)c(OC)cc23)cc(OCC)c1OCC
Potency [1]: inactive
Potency [2]: inactive
ratio activity, negative = inhibition [4]: -11.1%

CC(=O)N=c1sc(S(N)(=O)=O)nn1C
Potency [1]: inactive
Potency [2]: inactive
Potency [3]: inactive
ratio activity, negative = inhibition [4]: -0.416% [at 17.1 µM]

O=[n+]1ccn([O-])c2ccccc21
Potency [1]: inactive
Potency [2]: inactive
Potency [3]: inactive
ratio activity, negative = inhibition [4]: 6.86%

CC(C)CCCC(C)NC(C)C (stereo not drawn)
Potency [1]: inactive
Potency [2]: inactive
Potency [3]: inactive
ratio activity, negative = inhibition [4]: 5.39%

Oc1ccc(Cl)c2c1CCC2
Potency [1]: inactive
Potency [2]: inactive
ratio activity, negative = inhibition [4]: -4.38%

CN(C)c1ccc(C(=C2C=CC(=[N+](C)C)C=C2)c2c(O)c(S(=O)(=O)[O-])cc3cc(S(=O)(=O)O)ccc23)cc1
Potency [1]: inactive
Potency [2]: 14.4 µM (active)
Potency [3]: 36.1 µM (active)
ratio activity, negative = inhibition [4]: 1.14%

CCN(CC)C(=O)c1cccnc1
Potency [1]: inactive
Potency [2]: inactive
Potency [3]: inactive
ratio activity, negative = inhibition [4]: 2.08%

OC[C@H]1O[C@@H]2O[C@H]3[C@H](O)[C@@H](O)[C@@H](O[C@H]4[C@H](O)[C@@H](O)[C@@H](O[C@H]5[C@H](O)[C@@H](O)[C@@H](O[C@H]6[C@H](O)[C@@H](O)[C@@H](O[C@H]7[C@H](O)[C@@H](O)[C@@H](O[C@H]1[C@H](O)[C@H]2O)O[C@@H]7CO)O[C@@H]6CO)O[C@@H]5CO)O[C@@H]4CO)O[C@@H]3CO
Potency [1]: inactive
Potency [2]: inactive
Potency [3]: inactive
ratio activity, negative = inhibition [4]: 1.18%
Potency [13]: inactive
Potency [7]: inactive
Potency [8]: inactive
Potency [9]: inactive
Potency [14]: inactive
activation [10]: 1.89% and -0.569%
max response [11]: -0.429% and -5.48%
Potency [12]: inactive

CCCCCCCCCCCC(=O)N(CCO)CCO
Potency [1]: inactive
Potency [2]: inactive
Potency [3]: inactive
ratio activity, negative = inhibition [4]: 0%

O=C(NCCNCC(O)COc1ccc(O)cc1)N1CCOCC1 (stereo not drawn)
Potency [1]: inactive
Potency [2]: inactive
Potency [3]: inactive
ratio activity, negative = inhibition [4]: 1.92%

CC[C@H]1OC(=O)[C@H](C)[C@@H](O[C@H]2C[C@@](C)(OC)[C@@H](O)[C@H](C)O2)[C@H](C)[C@@H](O[C@@H]2O[C@H](C)C[C@H](N(C)C)[C@H]2O)[C@](C)(O)C[C@@H](C)CN(C)[C@H](C)[C@@H](O)[C@]1(C)O
Potency [1]: inactive
Potency [2]: inactive
Potency [3]: inactive
ratio activity, negative = inhibition [4]: -5.31%
Potency [13]: inactive
activation [5]: -5.82%
activation [6]: -0.197%
Potency [7]: inactive
Potency [8]: inactive
Potency [9]: inactive
activation [10]: 0.789%
max response [11]: -5.78%
Potency [12]: inactive

CCCOc1cc(N)ccc1C(=O)OCCN(CC)CC
Potency [1]: inactive
Potency [2]: inactive
Potency [3]: inactive
ratio activity, negative = inhibition [4]: 1.14% [at 17.1 µM]

O=C(CCCCCCCCCCCCC1CCCC1)Nc1ccc(S(=O)(=O)c2ccc(NC(=O)CCCCCCCCCCCCC3CCCC3)cc2)cc1
Potency [1]: inactive
Potency [2]: inactive
Potency [3]: inactive
ratio activity, negative = inhibition [4]: 4.78%

CCc1ccc(S(=O)(=O)O)cc1
Potency [1]: inactive
Potency [2]: inactive
Potency [3]: inactive
ratio activity, negative = inhibition [4]: -9.66%

C=C1C(CCl)(CCl)C2(Cl)C(Cl)C(Cl)C1(Cl)C2(Cl)Cl (stereo not drawn)
Potency [1]: 28.2 µM (active) and 15.8 µM (active)
Potency [2]: inactive
Potency [3]: 36.1 µM (active)
ratio activity, negative = inhibition [4]: -26.3%
Potency [13]: 37.6 µM (active)
activation [6]: 0.534%
Potency [14]: 66.8 µM (active)
activation [10]: 1.11%
max response [11]: 19%

CC(C)[C@@H]1CC[C@@H](C)C[C@H]1O
Potency [1]: inactive
Potency [13]: inactive
activation [6]: 0.809%
activation [10]: -0.378%
max response [11]: -1.09%

CC(C)(C)c1ccc2c(S(=O)(=O)O)c(C(C)(C)C)ccc2c1
Potency [1]: inactive
Potency [15]: inactive
Potency [3]: inactive
ratio activity, negative = inhibition [4]: -0.38%
